Source: PubChem (The Scripps Research Institute Molecular Screening Center)
CHRM4 agonist = CHRM4 agonism in calcium assay; 360,000 compounds, 0.14% hits; CHO-K1 hM4/Gqi5, Fluo-8 calcium fluorescence; vehicle 0%, full acetylcholine response 100%; activation, % at 3 µM; AID 624127;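 active = activation above the run mean over all test wells plus 3 SD, cut at about 32% in these data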;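 also: peak over basal fluorescence ratio per well then scaled between controls; 0% = DMSO wells and 100% = acetylcholine at EC100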
CHRM4 PAM = positive allosteric modulators of human muscarinic M4 receptor; P08173; CHO-K1 hM4/Gqi5, Fluo-8 calcium fluorescence, ACh EC20; 0% = ACh EC20, 100% = maximal ACh; activation, % at 3 µM; 360,000 compounds, 0.4% hits; AID 624126;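 active = activation above its plate's cutoff, the mean activation of sample wells plus 3 SD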
CHRM1 PAM = human CHRM1 positive allosteric modulation | P11229 | CHO-K1 hM1, Fluo-8 calcium fluorescence, ACh EC20; 0% = ACh EC20, 100% = maximal ACh | activation, % at 3 µM | 360,000 compounds, 0.088% hits | AID 588819; in the data active = activation above about 19%, passing the limit was not always enough
Target sequence (P11229 whole entry, looked up): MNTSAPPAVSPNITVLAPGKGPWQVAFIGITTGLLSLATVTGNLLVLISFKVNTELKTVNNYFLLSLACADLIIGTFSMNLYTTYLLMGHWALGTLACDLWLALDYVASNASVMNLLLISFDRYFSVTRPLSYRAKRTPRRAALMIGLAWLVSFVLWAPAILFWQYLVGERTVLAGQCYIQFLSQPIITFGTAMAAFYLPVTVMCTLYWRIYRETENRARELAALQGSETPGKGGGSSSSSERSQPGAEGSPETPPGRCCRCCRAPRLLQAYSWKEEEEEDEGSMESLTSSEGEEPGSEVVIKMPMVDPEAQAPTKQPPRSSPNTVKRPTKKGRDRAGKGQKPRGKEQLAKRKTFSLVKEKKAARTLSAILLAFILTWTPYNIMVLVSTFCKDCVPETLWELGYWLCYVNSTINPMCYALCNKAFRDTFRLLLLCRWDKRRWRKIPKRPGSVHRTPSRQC
M1 ag = activates human CHRM1 receptor | P11229 | CHO-K1 hM1, Fluo-8 calcium fluorescence, agonist mode; 0% DMSO, 100% acetylcholine EC100 | activation, % at 3 µM | 360,000 compounds, 0.33% hits | AID 588814;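 active = activation above the run's mean compound activation plus 3 SD, cut at about 16% in these data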;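 also: peak over basal fluorescence ratio within a 140 s kinetic read after compound addition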
M1 antag = blocks human M1 muscarinic receptor; P11229; 360,000 compounds, 1.3% hits; inhibition, % at 3 µM; CHO-K1 hM1, Fluo-8 calcium fluorescence, ACh EC80 antagonist;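 active = percent inhibition above its own plate's cutoff, namely the mean of that plate's compound wells plus 3 SD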;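 also: peak over basal fluorescence ratio during 140 s after agonist addition; 0% = ACh EC80 plus DMSO and 100% = DMSO alone without agonist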
M4 antag = CHRM4 antagonism in calcium assay; AID 624125; inhibition, % at 3 µM; CHO-hM4 cells, ACh EC80, Fluo-8 calcium fluorescence; 360,000 compounds, 0.73% hits;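 active = inhibition above its plate's cutoff, the mean inhibition of sample wells plus 3 SD, cut at about 27% in these data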;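 also: 0% = acetylcholine EC80 with DMSO and 100% = DMSO without agonist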
* = called active by the depositor; nt = no result shown. Compounds with a hit are over-represented: about 2.2% of the library has one in this group of screens.

SMILES	CHRM4 agonist	CHRM4 PAM	CHRM1 PAM	M1 ag	M1 antag	M4 antag
COc1ccc([N+](=O)[O-])c(S(=O)(=O)c2ccccc2)n1	-1	-7	-1	-5	11	30*
CCCCCCNCC(=O)N1CCC(Cc2ccccc2)CC1	7	-11	-26	-11	31*	-3
CN(C)c1ccc(C=C2SC(=S)N(Cc3ccco3)C2=O)cc1	14	-10	-16	20*	17	21
CCN1C(=O)[C@H]2[C@@H](c3ccc(-c4ccccc4)cc3)N[C@@](Cc3ccccc3)(C(=O)OC)[C@H]2C1=O	0	17	4	0	0	-14
CCOC(=O)/C(C#N)=C/c1c(N2CCCCCC2)nc2ccccn2c1=O	10	-9	9	-3	-6	2
COc1ccccc1N1C[C@@H]2C[C@@H](c3ccco3)N3CCC[C@@]23C1=O	2	-5	3	-16	0	-9
CCN(CC)Cc1cc(Oc2ccc(O)c(CN(CC)CC)c2)ccc1O	-1	-8	-19	-13	35*	2
CCCCc1ccc(NC(=O)CSc2nc(=O)n(CCN(CC)CC)c3c2CCC3)cc1	1	-8	-20	-7	36*	-13
O=C(CCCc1ccccc1)c1ccc2c(c1)OCCO2	-2	31*	5	-6	-10	-1
CCn1nc(C(=O)N2CCN(Cc3nc4ccccc4s3)CC2)c2ccccc2c1=O	22	-14	-17	-2	38*	35*
C[C@H]1CN([C@@H](C)CO)C(=O)Cc2cc(NC(=O)CCC(F)(F)F)ccc2O[C@H]1CN(C)S(=O)(=O)c1ccc(Cl)cc1	1	-15	5	-14	-8	36*
CCCCn1c(N)c(N(CC(C)C)C(=O)Cc2ccc(S(=O)(=O)N3CCOCC3)s2)c(=O)[nH]c1=O	14	1	-4	17*	11	-8
COc1cccc(CN2CCC(Oc3ccc(C(=O)NCc4ccccn4)cc3)CC2)c1	2	-8	-15	-5	26	-1
COc1ccc(-c2c[n+](CC(=O)OC3CC(C)CCC3C(C)C)c3n2CCC3)cc1 (configuration not stated)	1	-24	-22	-6	91*	34*
Cc1nc2c(OCc3ccc(C(F)(F)F)cc3)cccn2c1N(C)CC1CC1	6	-16	-33	-4	36*	10
Cc1coc2cc3oc(=O)c(CCC(=O)NC4CC4)c(C)c3cc12	13	-1	-21	2	31*	4
O=C(CN1CCOCC1)NCc1ccccc1	1	12	9	0	-8	1
Cc1ccc(-c2cc(C(=O)N3CCN(c4ncccn4)CC3)c3ccccc3n2)cc1	11	-6	-13	0	31*	5
Cn1cc(S(=O)(=O)Oc2ccccc2)c(=O)n(C)c1=O	2	5	5	2	0	-7
Cc1ccc2nc(-c3ccc(N)cc3)sc2c1	1	13*	9	-3	-18	2
C=CCC(CC=C)(C(=O)O)c1ccccc1	0	14	6	-4	-7	-1
CCc1nnc(NC(=O)c2oc3ccccc3c2COC(C)C)s1	1	0	-6	-1	5	-3
CCOC(=O)CC(NC(=O)Cc1ccccc1)c1ccccc1Cl (configuration not stated)	0	5	6	-5	-8	3
CC(CCC(C)C(C)(C)C)[C@@H]1CC[C@H]2C3C[C@H](OS(O)(=S)=S)[C@H]4C[C@H](OS(O)(=S)=S)[C@@H](OS(O)(=S)=S)C[C@]4(C)[C@H]3CC[C@]12C (some centres not stated) (tested in a mixture with another compound)	81*	-6	5	37*	3	51*
COc1ccccc1CNC(=O)C1COc2ccccc2O1 (configuration not stated)	0	-2	4	-3	-8	3
SMILES	CHRM4 agonist	CHRM4 PAM	CHRM1 PAM	M1 ag	M1 antag	M4 antag
O=C(Cn1cc(C(F)(F)F)ccc1=O)N1CCN(S(=O)(=O)c2ccc(Cl)cc2)CC1	3	-1	1	-1	-2	1
COc1cc(/C=N/N2C(=O)CSC2=S)cc(Br)c1O	69*	-30	-13	55*	38*	8
O=C(COC(=O)c1cc(S(=O)(=O)NCc2ccccc2)ccc1O)NCc1ccccc1	14	-11	-11	1	19	11
CC(C)(C)c1ccc(-n2ncc3c2CCCC3NC(=O)CCn2cncn2)cc1 (configuration not stated)	2	-10	-23	-5	54*	13
Cc1ccccc1Nc1nc(N)nc(COc2ccc(C#N)cc2)n1	3	-3	11	1	0	2
COc1cc(/C=C2\CCCc3c2nc2ccccc2c3C(=O)O)cc(Br)c1O	0	4	10	-2	-4	7
O=C(Nc1ccc(-c2ccco2)cc1)C1CCCN(Cc2ccco2)C1 (configuration not stated)	2	-1	7	-6	-4	9
COc1ccc(-c2nc3ccccn3c2NC2CCCCC2)cc1SC1CCCCC1	3	-12	-9	-5	23	28*
CN(C)CC#CCC(O)(c1ccccc1)c1ccccc1	0	-50	-24	-7	87*	24
COc1ccccc1CN(C)C(=O)c1cc(C)nc2ccccc12	17	-12	0	-2	-4	-6
O=C(CSCc1cc(=O)n2nc(C3CC3)sc2n1)Nc1ccccc1Cl	1	-3	11	-4	-12	-4
Cc1ccc(NC(=S)NCc2cccnc2)cc1	1	16*	4	-2	2	1
O=C1c2cccc3c([N+](=O)[O-])ccc(c23)C(=O)N1c1ccccn1	1	-6	-3	-5	20	15
CCOCCCNC(=O)C1(O)c2ccccc2NC(=O)N1c1ccc(Cl)cc1 (configuration not stated)	7	-6	4	0	-16	5
CCc1ccc(NC(=O)C(CC)c2ccccc2)cc1 (configuration not stated)	24	-1	-6	26*	17	4
COc1ccc(-c2cc(C(F)F)n3ncc(C(=O)N4CCSCC4)c3n2)cc1	-2	6	-9	-5	27*	2
CC(=O)[C@H]1[C@@H]2C(=O)N(c3cccc(Cl)c3)C(=O)[C@@H]2[C@H]2c3ccccc3C=CN21	1	0	8	1	-1	1
CCCCCC(C)NC(=O)CN1C(=O)NC(C)(c2ccc3ccccc3c2)C1=O (configuration not stated)	4	23*	14	18*	-4	-15
